# Active and inactive are the calls of the source.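 Rule for the calls: active = inhibition above 40% at one or more tested concentrations in the dose response counterscreen; inactive = inhibition below 40% at every dose tested.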
# Assay: nmpC-GFP reporter inhibition in S. Typhimurium, SAR follow-up, counter-screen for PhoP regulon inhibitor project, synthesized compounds, round 3 (AID 434990)
# Settings: S. Typhimurium counter-screen GFP reporter fluorescence, 4 h; series mostly up to 150 µM; inhibition: at the top concentration
row,SMILES,inhibition
1,Cc1ccc(NC(=O)N2CCCN(Cc3ccccc3F)C2)cc1,-1.1% (inactive)
2,O=C(Nc1cccc(I)c1)N1CCCN(Cc2ccccc2F)C1,18.6% (inactive)
3,O=C(Nc1ccc(Cl)cc1)N1CCCN(Cc2ccc(Br)cc2)C1,1.9% (inactive)
4,S=C(NCCc1ccc(Cl)cc1)Nc1ccncc1,-5.69% (inactive)
5,Cc1ccccc1CNC(=S)Nc1ccncc1,-2.17% (inactive)
6,O=C1C2=C(Nc3ccccc3SC2c2cccc(I)c2)c2ccccc21 (centres undefined),-79.9% (inactive)
7,COc1ccccc1CNC(=S)Nc1ccncc1,-1.11% (inactive)
8,N#Cc1ccc(NC(=S)NCc2ccc(Cl)cc2)cc1,-11.5% (inactive)
9,N#Cc1ccccc1NC(=S)NCc1ccc(Cl)cc1,-2.55% (inactive)
10,O=C(Nc1ccc(Cl)cc1)N1CCCN(Cc2ccccc2Br)C1,0.23% (inactive)
11,O=C(Nc1ccc(I)cc1)N1CCCN(Cc2ccccc2F)C1,9.87% (inactive)
12,Cc1cccc(NC(=O)N2CCCN(Cc3ccccc3F)C2)c1,12.2% (inactive)
13,O=C(Nc1cccc(F)c1)N1CCCN(Cc2ccccc2F)C1,14% (inactive)
14,O=C(Nc1cccc(C(F)(F)F)c1)N1CCCN(Cc2ccccc2F)C1,13.3% (inactive)

# Reference: PubChem BioAssay AID434990 (Southern Research Specialized Biocontainment Screening …, 2010)
